Data on 14 molecules can be found in PubChem BioAssay.

Calls of active or inactive are those of the source.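 The calls were made as follows, unless noted: active = fluorescence slope after compound addition differing from the mean of all screened samples at 99.7% confidence, in either direction; inactive = the rest.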

The nature of experiment [1]: inhibitors of TNFa-induced NFkB p65 translocation, primary screen, imaging, HUVEC, MLSMR starter and 10KST1 sets (AID 438;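 active = inhibition above 20% together with a positive visual image hit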;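 also: compound added about 3h40 before a 20 min TNFalpha stimulation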;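 as to inhibition: signal is the nuclear over cytoplasmic p65 intensity ratio per well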). As to conditions: HUVEC TNFa-induced p65 nuclear translocation; cell count: measured here: nuclei count (cytotoxicity indicator), at 2.08 µM; inhibition: at 2 µM, stronger effect = higher value, 0% TNFa-plus-vehicle, 100% no-TNFa wells.
The nature of experiment [2]: reduction of polyQ htt aggregates in cells – imaging, exon1htt(103Q)mCFP cells, high-content imaging, primary screen (AID 483;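 active = visual image review flags a hit and inhibition of aggregation exceeds 20%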;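 also: compound exposure lasted 3 days before fixation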;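 as to nuclei count: percent of the per-plate median nuclei count of sample wells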). As to conditions: exon1htt(103Q)mCFP cell line, aggregate imaging, at 2 µM; inhibition of aggregation: stronger effect = higher value; nuclei count: measured here: cell count, toxicity.
Experiment [3] in a line: endothelial E-selectin expression blockers – imaging, HUVEC, immunofluorescence, MLSMR starter and 10KST1 sets, primary screen (AID 487;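 active = visually confirmed hit in the image check and inhibition above 20%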;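 as to inhibition: signal is fraction of cell area covered by stained E-selectin grains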;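 as to nuclei count: 100% = median nuclei count of all wells on the same plate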). As to conditions: HUVEC TNFalpha-induced E-selectin immunofluorescence imaging, at 2 µM; inhibition: stronger effect = higher value; nuclei count: measured here: cell number, toxicity.
For experiment [4], the target named is Voltage-gated potassium channel subunit beta-2 (Rattus norvegicus) (UniProt P62483). Nature of the experiment: inhibitors of rat Kvbeta2 reductase activity – biochemical, NADPH fluorescence, primary screen (AID 622;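 active = fluorescence slope higher than the sample average by over 3 SD, cut at about -0.22 in these data, passing the limit was not always enough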;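 also: slope of raw intensity against log time taken from 70 to 1610 s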). As to conditions: recombinant KvBeta, 4-cyanobenzaldehyde reduction, at 10 µM, stronger effect = higher value.
Experiment [5] shares this target. Nature of the experiment: enhancers of rat Kvbeta2 NADPH turnover – biochemical, NADPH fluorescence, primary screen (AID 623;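 active = NADPH fluorescence slope more negative than the mean of all samples by about 3 SD, 99.7% confidence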;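 also: fluorescence intensity change per second fitted from 20 to 320 s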). As to conditions: Recombinant KvBeta, NADPH fluorescence decrease slope, 10 min; at 10 µM; stronger effect = lower value.
Experiment [6] has as its target Alpha-2C adrenergic receptor (Homo sapiens) (UniProt P18825). The experiment is described as follows: compounds altering alpha2C-coupled GIRK flux – cell-based, HEK293 alpha2C/GIRK1/2, thallium flux, primary screen (AID 624).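 Also: slope of fluorescence ratio to pre-addition baseline per second over 15 to 24 s.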 As to conditions: thallium flux BTC fluorescence, at 10 µM, actives lie on both sides.
Experiment [7] is described as follows: blockers of RIG-like receptor reporter activation – cell-based, Sendai virus stimulus, luciferase, 10K MLSCN set, TLR/RLR signaling modifier project, primary screen (AID 602276;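 active = inhibition at or above 50% at 10 µM; inactive = inhibition below 50%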;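 also: firefly luciferase from ISG56 promoter only with Renilla not read in this screen; 0% = Sendai virus plus DMSO and 100% = medium plus DMSO without virus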). As to conditions: HEK293 RL24 IRF3 luciferase reporter, at 10 µM, stronger effect = higher value.
The nature of experiment [8]: TLR3 IRF3 reporter activation blockers – cell-based, poly I:C stimulus, luciferase, 10K MLSCN set, primary screen (AID 602277;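 active = inhibition of the reporter signal at or above 50%; inactive = inhibition below 50%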). As to conditions: HEK293-TLR3 RL24 IRF3 luciferase reporter, at 10 µM, stronger effect = higher value.

Voltage-gated potassium channel subunit beta-2 (Rattus norvegicus), sequence (P62483 whole entry, looked up): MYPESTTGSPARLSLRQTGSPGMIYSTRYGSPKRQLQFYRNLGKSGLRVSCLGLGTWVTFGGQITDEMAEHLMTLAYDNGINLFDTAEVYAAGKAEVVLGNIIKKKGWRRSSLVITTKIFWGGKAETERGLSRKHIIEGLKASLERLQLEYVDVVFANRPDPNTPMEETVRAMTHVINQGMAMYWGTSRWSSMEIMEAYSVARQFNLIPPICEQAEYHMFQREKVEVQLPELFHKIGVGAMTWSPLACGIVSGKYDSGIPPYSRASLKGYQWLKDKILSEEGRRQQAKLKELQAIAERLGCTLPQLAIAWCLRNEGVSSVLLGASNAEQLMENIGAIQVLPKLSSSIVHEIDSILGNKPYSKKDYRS
Alpha-2C adrenergic receptor (Homo sapiens), sequence (P18825 whole entry, looked up): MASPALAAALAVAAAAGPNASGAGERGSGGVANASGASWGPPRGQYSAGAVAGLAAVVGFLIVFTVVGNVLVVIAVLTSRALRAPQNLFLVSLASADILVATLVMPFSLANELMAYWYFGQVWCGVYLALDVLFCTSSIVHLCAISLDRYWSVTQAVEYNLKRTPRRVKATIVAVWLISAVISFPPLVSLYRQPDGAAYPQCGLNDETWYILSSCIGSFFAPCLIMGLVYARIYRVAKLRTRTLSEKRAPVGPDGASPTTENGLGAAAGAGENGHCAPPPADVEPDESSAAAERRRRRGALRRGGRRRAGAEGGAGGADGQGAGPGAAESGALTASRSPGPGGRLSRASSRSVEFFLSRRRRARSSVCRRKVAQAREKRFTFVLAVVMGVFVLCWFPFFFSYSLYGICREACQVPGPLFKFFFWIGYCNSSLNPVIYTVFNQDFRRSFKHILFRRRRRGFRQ

With `Cc1cc(C)n(C2=NS(=O)(=O)c3ccccc32)n1`, in experiment [1], the cell count was found to be 343. Besides, the inhibition in experiment [1] is -2.4% (inactive); in experiment [3], 70.9% (active); in experiment [7], -8.5% (inactive); in experiment [8], -27.5% (inactive). Moreover, the inhibition of aggregation in experiment [2] was 7.1% (inactive). Also, the figures for the nuclei count in experiment [2] and in experiment [3] were 92% and 78.2%, respectively. Besides, the fluorescence slope in experiment [4] is -0.576 (inactive). Besides, in experiment [5], the NADPH fluorescence slope was -1.6e-05 (inactive). For the same molecule, the slope in experiment [6] is 0.00396 (inactive).
Take `C1CCc2nnc(-c3nnc4n3CCCCC4)n2CC1`: in experiment [1], the cell count is 396. For the same molecule, the inhibition in experiment [1] was 3% (inactive); in experiment [3], -3.6% (inactive); in experiment [7], 11.6% (inactive); in experiment [8] it was 10.3% (inactive). In experiment [2], the inhibition of aggregation was -5.5% (inactive). Also, the nuclei count amounted to 100% in experiment [2] and 105% in experiment [3]. Besides, the fluorescence slope in experiment [4] is -0.344 (inactive). Moreover, the NADPH fluorescence slope in experiment [5] is -2.9e-05 (inactive). Besides, the slope in experiment [6] is 0.00555 (inactive).
With `CCOc1cc(-c2nc3ccccn3c2NCC2CCCO2)ccc1O` (centres undefined), in experiment [1], the cell count was determined as 406. The inhibition in experiment [1] was -0.9% (inactive); in experiment [3], -97% (inactive); in experiment [7], -9.84% (inactive); in experiment [8], -3.91% (inactive). In addition, the inhibition of aggregation in experiment [2] is -2.6% (inactive). Further, the nuclei count in experiment [2] was 94.3%; in experiment [3] it was 83.1%. Moreover, in experiment [4], the fluorescence slope was -0.091 (active). Further, the NADPH fluorescence slope in experiment [5] was -2.7e-05 (inactive). In experiment [6], the slope is 0.00327 (inactive).
Consider `CC1=C(C(=O)Nc2cccnc2)C(c2ccc(C(C)C)cc2)n2ncnc2N1` (centres undefined), for which the cell count in experiment [1] stood at 712. Moreover, the inhibition in experiment [1] is -12.8% (inactive); in experiment [3], -56% (inactive); in experiment [7] it was 1.35% (inactive); in experiment [8] it was 20% (inactive). Besides, the inhibition of aggregation in experiment [2] is -16.2% (inactive). The figures for the nuclei count in experiment [2] and in experiment [3] were 118% and 120%, respectively. In addition, in experiment [4], the fluorescence slope is -0.4 (inactive). Besides, the NADPH fluorescence slope in experiment [5] was 5.8e-05 (inactive). Further, the slope in experiment [6] was 0.00428 (inactive).
For `Cc1ccc(CCNC(=O)C2CCN(S(=O)(=O)c3ccc4c(c3)CCC(=O)N4)CC2)cc1`, the cell count in experiment [1] was determined as 742. For the same molecule, the inhibition was 2.2% (inactive) in experiment [1], 27% (inactive) in experiment [3], -8.22% (inactive) in experiment [7] and -0.993% (inactive) in experiment [8]. The inhibition of aggregation in experiment [2] is -19.2% (inactive). The nuclei count in experiment [2] worked out at 114%; in experiment [3], 102%. Also, the fluorescence slope in experiment [4] is -0.56 (inactive). The NADPH fluorescence slope in experiment [5] is 1.8e-05 (inactive). The slope in experiment [6] is 0.00653 (inactive).
Take `COc1ccc(C2C(C#N)=C(N)Oc3cc4c(cc32)OCO4)cc1` (centres undefined): the cell count in experiment [1] amounted to 496. Besides, the inhibition in experiment [1] is 3.5% (inactive); in experiment [3] it was -103% (inactive); in experiment [7], -6.84% (inactive); in experiment [8], 59.4% (active). For the same molecule, in experiment [2], the inhibition of aggregation was 4.7% (inactive). The values for the nuclei count in experiment [2] and in experiment [3] were 105% and 110%, respectively. Also, the fluorescence slope in experiment [4] was -0.401 (inactive). Also, in experiment [5], the NADPH fluorescence slope is -5.6e-05 (inactive). Besides, the slope in experiment [6] is 0.00586 (inactive).
`COc1ccccc1CN1C(=S)SC(C)(C)C1NO` (centres undefined): the cell count in experiment [1] stood at 487. Also, the inhibition in experiment [1] is 10.4% (inactive); in experiment [3], 30.1% (inactive); in experiment [7] it was 15.8% (inactive); in experiment [8] it was 21.5% (inactive). Further, the inhibition of aggregation in experiment [2] was -2.9% (inactive). For the same molecule, the nuclei count in experiment [2] is 88.5%; in experiment [3], 105%. In addition, the fluorescence slope in experiment [4] was -0.499 (inactive). Besides, the NADPH fluorescence slope in experiment [5] is -3.5e-05 (inactive). Besides, the slope in experiment [6] is 0.00451 (inactive).
For the molecule `Cn1c2ccccc2c2ncn(CCCN3CCOCC3)c(=O)c21`, the cell count in experiment [1] was found to be 715. Also, the inhibition was -0.6% (inactive) in experiment [1], 5.6% (inactive) in experiment [3], 5.16% (inactive) in experiment [7] and 23.7% (inactive) in experiment [8]. In experiment [2], the inhibition of aggregation is -15.1% (inactive). Also, the nuclei count was 94% in experiment [2] and 113% in experiment [3]. Also, in experiment [4], the fluorescence slope is -0.383 (inactive). Moreover, the NADPH fluorescence slope in experiment [5] was 2e-05 (inactive). For the same molecule, the slope in experiment [6] was 0.00539 (inactive).
Turning to `Cc1[nH]nc(N=CC2=C(O)CC(C)(C)CC2=O)c1-c1ccccc1`, the cell count in experiment [1] worked out at 551. The inhibition in experiment [1] is -8.6% (inactive); in experiment [3], 15.4% (inactive); in experiment [7], -16.8% (inactive); in experiment [8] it was 13.8% (inactive). In addition, the inhibition of aggregation in experiment [2] was -3.5% (inactive). Further, the nuclei count was determined as 85.2% in experiment [2] and 95.3% in experiment [3]. In experiment [4], the fluorescence slope is -0.344 (inactive). Further, in experiment [5], the NADPH fluorescence slope was -2.3e-05 (inactive). In experiment [6], the slope is 0.00489 (inactive).
As to `Cc1ccc(C)c(N2CCN(S(=O)(=O)c3ccc4c(c3)OCCO4)CC2)c1`, the cell count in experiment [1] was 521. In addition, the inhibition in experiment [1] is -2.6% (inactive); in experiment [3], -136% (inactive); in experiment [7], 10.2% (inactive); in experiment [8], 16.3% (inactive). Moreover, in experiment [2], the inhibition of aggregation was -13.4% (inactive). Also, the nuclei count in experiment [2] was found to be 134%; in experiment [3], 209%. Also, the fluorescence slope in experiment [4] is -0.64 (inactive). In addition, the NADPH fluorescence slope in experiment [5] was 3.2e-05 (inactive). Besides, the slope in experiment [6] was 0.00722 (inactive).
Consider `CCC(C)(C)NC(=O)C(c1ccco1)N(C(=O)Cn1nnc2ccccc21)c1ccc2c(c1)OCO2` (centres undefined), for which, in experiment [1], the cell count was 497. Moreover, the inhibition is -25% (inactive) in experiment [1], -10.4% (inactive) in experiment [3], 14.6% (inactive) in experiment [7] and 21% (inactive) in experiment [8]. For the same molecule, the inhibition of aggregation in experiment [2] was 14.5% (inactive). The results for the nuclei count in experiment [2] and in experiment [3] were 86% and 102%, respectively. For the same molecule, in experiment [4], the fluorescence slope was -0.522 (inactive). Further, the NADPH fluorescence slope in experiment [5] is -2e-05 (inactive). The slope in experiment [6] is 0.00407 (inactive).
For `COc1ccc(OC)c(NC(=O)CSc2nnc(Cc3cccn3C)n2-c2ccc(F)cc2)c1`, the cell count in experiment [1] came out at 671. Besides, the inhibition in experiment [1] is -3.4% (inactive); in experiment [3], -40.2% (inactive); in experiment [7] it was 19.4% (inactive); in experiment [8], 30.1% (inactive). The inhibition of aggregation in experiment [2] is 14.8% (inactive). Also, the nuclei count is 86.6% in experiment [2] and 106% in experiment [3]. Besides, the fluorescence slope in experiment [4] was -0.609 (inactive). Further, the NADPH fluorescence slope in experiment [5] was 1.6e-05 (inactive). Moreover, the slope in experiment [6] is 0.00527 (inactive).
On to `CSCSC1=C(C#N)C(c2ccc(Cl)cc2)C(C(C)=O)=C(C)N1` (centres undefined), for which the cell count in experiment [1] is 324. In addition, the inhibition in experiment [1] was -1% (inactive); in experiment [3], -47.6% (inactive); in experiment [7] it was 10.5% (inactive); in experiment [8], 23.2% (inactive). The inhibition of aggregation in experiment [2] was -2.2% (inactive). In addition, the results for the nuclei count in experiment [2] and in experiment [3] were 112% and 102%, respectively. Moreover, the fluorescence slope in experiment [4] is -0.451 (inactive). In addition, the NADPH fluorescence slope in experiment [5] was -0.00017 (inactive). In addition, the slope in experiment [6] was 0.00657 (inactive).
Consider `COc1ccc(C(=O)N2CCN(C(=O)c3ccco3)CC2)cc1OC`, for which the cell count in experiment [1] turned out to be 546. In addition, the inhibition in experiment [1] was -3.9% (inactive); in experiment [3], -184% (inactive); in experiment [7] it was 13.2% (inactive); in experiment [8], 13.7% (inactive). Further, the inhibition of aggregation in experiment [2] was -2.2% (inactive). Also, the figures for the nuclei count in experiment [2] and in experiment [3] were 108% and 199%, respectively. The fluorescence slope in experiment [4] is -0.401 (inactive). The NADPH fluorescence slope in experiment [5] was -3.4e-05 (inactive). Further, the slope in experiment [6] is 0.00558 (inactive).
